Many of the other results were omitted from the sample, so hits are more common in it than they were.
TTR transcr act: increases transthyretin transcription. SH-SY5Y TTR promoter Gaussia luciferase, luminescence; 100% = recombinant luciferase protein wells. activation, % at 16.7 µM. hit rate 1.3% among 92,000;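 active means activation above the mean of all tested compounds plus 3 SD, cut at about 9.5% in these data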;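 further: cells exposed to compounds for one day before reading; 0% = median of all test compound wells on the plate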
TTR inh HuH7: decreases TTR transcription in HuH7 cells in activator counter-screen; shares compounds with TTR transcr act; HuH7 TTR promoter-Gaussia luciferase reporter, luminescence; inhibition, % at 16.7 µM; hit rate 4% among 1,100; AID 1117279;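 active means average inhibition above the solvent-only control wells' mean plus 3 SD, cut at about 15% in these data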;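 further: 0% = cells with DMSO only and 100% = cells with inhibitor control FD; inhibitors lower well luminescence so higher value means more inhibition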
TTR up confirm: confirmation of human transthyretin transcription activators; 1,100 tested, under 10 active; activation, % at 16.7 µM; shares compounds with TTR transcr act; SHSY5Y TTR promoter Gaussia luciferase, luminescence; 100% = purified Lucia enzyme wells, no cells;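 active means mean activation above a set limit taken from the earlier primary screen, cut at about 11% in these data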;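 further: 0% = DMSO-treated cells and 100% = recombinant Lucia luciferase without cells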
* = called active by the depositor.

SMILES | TTR transcr act | others
CCCC1CCC2(CC1)CCC2OC(=O)Nc1c(OC)cccc1OC (stereo not drawn) | 0
CN1CCN(C2=C(Cl)C(=O)N(CCc3ccccc3)C2=O)CC1 | 5
C=CCN(C(=O)[C@@H](CCCC)[C@@H](O)c1ccc(C(C)=O)cc1)c1ccccc1 | 4
CN(/N=C/c1ccc([N+](=O)[O-])o1)c1ccccc1 | -2
O=[N+]([O-])c1ccc(C=NN2CCNC2=S)o1 | 10.0* | TTR inh HuH7=8;TTR up confirm=1
CCOC(=O)Cc1csc(NC(=O)COc2ccc3c(c2)CCC3)n1 | 14* | TTR inh HuH7=-24;TTR up confirm=0
O=C(Nc1ccc(OC(F)(F)F)cc1)Nc1nc2ncccn2c1-c1ccc(C(F)(F)F)cc1 | 1
CCn1c(COc2cccc(C)c2)nnc1SCC(=O)N1CCCC1 | 3
COC(=O)[C@@]12CCCCC=C1N(CCc1ccc(Cl)cc1)C(=O)[C@H]2CC(=O)NCc1cccc2ccccc12 | -1
C=CCn1c(Sc2nc(C)cs2)nc2c1c(=O)[nH]c(=O)n2C | 5
C#CCNC(=O)C[C@@H]1C(=O)N2CCCC3=C2[C@@]1(C(=O)OCC)CCC3 | 4
COc1ccc(CNS(=O)(=O)CC2NCCc3ccccc32)cc1 (stereo not drawn) | 1
Cc1ccc(S(=O)(=O)N2OC(c3ccccc3)C[C@H]2CC=C(c2ccccc2)c2ccccc2)cc1 (stereo partly drawn) | -1
Cc1ccccc1OCCn1c(=S)[nH]c2ccccc21 | -1
COC(=O)C1CN(Cc2ccccc2)CCS(=O)(=O)N1Cc1cn(Cc2cccc(Cl)c2)nn1 (stereo not drawn) | -1
Cc1cc(NC(=O)CCC(=O)N(Cc2ccco2)C2(C(=O)NC3CCCC3)CCCCC2C)no1 (stereo not drawn) | 0
CCCCc1ccc(-c2noc(CCC(=O)NCC)n2)cc1 | -1
O=C(Nc1ccc(F)cc1)C1CCN(C(=O)NCc2ccccc2)CC1 | 2
CCOc1ccccc1NC(=O)Cc1coc2cc(C)ccc12 | 14* | TTR inh HuH7=-25;TTR up confirm=2
COc1ccc(Nc2nc3[nH]c(=O)cc(O)c3s2)cc1 | 2
COC(=O)[C@]12C[C@H](CC(=O)NCc3cccs3)C(=O)N(Cc3cccc4ccccc34)C1=C[C@H](C(C)C)O[C@@H]2C1CC1 | 0
CC1CN(C(=O)c2ccc(COc3ccccc3Br)o2)CC(C)O1 (stereo not drawn) | 69* | TTR inh HuH7=-9;TTR up confirm=0
Cc1ccnn1CC(=O)N/N=C/c1cccs1 | -1
Nc1[nH]c2cc(C(F)(F)F)ccc2c1C(=O)NC1CCCCC1 | 1
O=C(NCCc1ccccc1)C1CCCN(S(=O)(=O)c2cccc3nonc23)C1 (stereo not drawn) | 10.0* | TTR inh HuH7=-5;TTR up confirm=2
SMILES | TTR transcr act | others
CC(=O)c1cc(-c2ccc(S(C)(=O)=O)cc2)c(=O)n2c1CCC2 | 3
CS(=O)(=O)N1c2ccccc2C[C@H]1Cc1cc2ccccc2o1 | -1
COc1ccc(C(=O)Nc2cc(Cl)c(Br)cc2C(=O)O)cc1 | -2
Cn1c(-c2cccc([N+](=O)[O-])c2)cnc1NCc1cccc([N+](=O)[O-])c1 | 0
COc1cc2c(cc1NC(=O)Nc1cccc(C)c1)oc1ccccc12 | 1
O=C1C(=O)N(Cc2ccc(-c3ccc(Cl)nc3)cc2)c2ccc(OC(F)(F)F)cc21 | -1
Clc1ccccc1OCc1nc(-c2ccncc2)no1 | -1
COc1ccc(NC(=S)N(Cc2cccc(Br)c2)CC2CCC(C(=O)O)CC2)cc1 (stereo not drawn) | 43* | TTR inh HuH7=-21;TTR up confirm=-1
C[C@H]1[C@@H](OC(=O)NCc2ccc(C(F)(F)F)cc2)CC[C@@]23CCCN2C(=O)CCC[C@@H]13 | -1
C[C@H](NC(=O)[C@H]1N2C(=O)c3ccccc3C2SC1(C)C)C(=O)N1CCCCC1 (stereo partly drawn) | 5
O=C(c1ccc(Cl)cc1)C1CCN(c2ncnc3sccc23)CC1 | -1
O=C(CCN1C(=O)c2ccccc2C1=O)N1CCN(c2ccccn2)CC1 | 0
CCOC(=O)C1C(=O)CC(C)(O)C(C(=O)OCC)C1c1ccc(OC)cc1 (stereo not drawn) | -1
N[C@H]1CC[C@@H]2SC[C@@H](C(=O)O)N2C1=O | 2
O=C(c1ccoc1)N1CCN(c2cc(-c3ccco3)nc3cc(-c4ccco4)nn23)CC1 | -2
O=C(NCCc1ccccc1)c1c(O)c2ccccc2[nH]c1=O | 2
COc1cccc(C(=O)OCC(=O)N2CCc3ccccc32)c1OC | 12* | TTR inh HuH7=-17;TTR up confirm=1
Cc1ccc(NC(=O)CC2SC(=NC3CCCCC3)NC2=O)cc1 (stereo not drawn) | 0
COC(=O)c1ccc(-c2nc(-c3cccs3)no2)cc1 | 13* | TTR inh HuH7=11;TTR up confirm=-1
O=C(CN1CCOCC1)NCCNS(=O)(=O)c1ccccc1 | 0
CCC(C)(C)n1nnnc1C(c1cc2cc(C)cc(C)c2[nH]c1=O)N1CCCC1 (stereo not drawn) | -2
COC(=O)C[C@@H]1CC[C@H]2[C@H](COc3ccc(NC(=O)Nc4ccc(Cl)cc4)cc3C(=O)N2C)O1 | -2
CSc1nnnn1-c1ccc(C(=O)O)cc1 | 19* | TTR inh HuH7=-7;TTR up confirm=0
O=C(Nc1ccc(F)c(C(F)(F)F)c1)Nc1nnc(-c2ccncc2)s1 | -1
O=C(COC(=O)CCSc1ccccc1Cl)Nc1ccc(F)cc1F | 10.0* | TTR inh HuH7=-6;TTR up confirm=3
SMILES | TTR transcr act | others
COc1ccc(NC(=O)c2c(C)nn(-c3ccccc3)c2Cl)cc1 | 1
Cc1cccc(C(=O)Nc2c(-c3ccccc3)nc3ncccn23)c1 | -1
C=CCn1c(-c2ccccc2)nc(=S)c2c1CCCC2 | 11* | TTR inh HuH7=3;TTR up confirm=0
OC1(Cc2ccccc2)CCN(c2ncnc3sccc23)CC1 | -4
O=C(CSc1ncnc2nc[nH]c12)c1ccc2ccccc2c1 | -4
O=C(Cc1ccc(Br)cc1)Nc1ccc(Cl)cc1 | 0
CC(C)(N[C@@H](Cc1ccccc1)C(=O)NCCCc1ccccc1)C(=O)NCc1ccccc1 | 1
CCCC(C)C(=O)NC1CCCCN(Cc2ccc(C)cc2)C1=O (stereo not drawn) | -2
O=C(COc1ccccc1C(=O)NCc1ccccc1)Nc1ccc(I)cc1 | 0
O=c1ccncn1C1OC(CO)C(O)C1O (stereo not drawn) | 13* | TTR inh HuH7=-11;TTR up confirm=1
C[C@@H]1Cc2cc(O)cc(O)c2C(=O)O1 | 0
O=C(NC1CCCCN(Cc2ccc(Cl)cc2)C1=O)c1ccc(Cl)cc1Cl (stereo not drawn) | 0
Nc1nnnn1CC(=O)N/N=C/c1cccs1 | 36* | TTR inh HuH7=-8;TTR up confirm=1
CCCC1CCC2(CCCN2CCOC(=O)Nc2ccc(Br)cc2)CC1 (stereo not drawn) | 0
COC(=O)c1sccc1NC(=O)c1cccc(OC)c1 | 1
C[C@@H]1CN([C@@H](C)CO)C(=O)CCCn2nncc2CO[C@H]1CN(C)C(=O)Nc1ccc(N2CCN(C)CC2)cc1 | 3
O=C(CSC(=S)N1CCCC1)c1ccccc1 | 0
CCOC(=O)N1CCN(C(=O)CNC(=O)c2nn(-c3ccc(OC)cc3)c(=O)c3ccccc23)CC1 | 15* | TTR inh HuH7=-18;TTR up confirm=1

Compound activity: PubChem BioAssay, The Scripps Research Institute Molecular Screening Center
